Assay results reported in PubChem BioAssay (EPA / NIEHS).
Inconclusive results are not listed. A structure can be active in one record and inactive in another. Activity calls are given as the source filed them. The calls were made as follows, unless noted: active = hit-call score of the fitted dose curve at least 0.9, where 1 is the maximum; inconclusive = response in the unintended direction; inactive = score below 0.9.

Columns and labels:
[1] = target: human Peroxisome Proliferator-activated Receptor delta (PPARd), PPARD (gene 5467) (UniProt Q03181); experiment: ATG_PPARd_TRANS: Attagene TRANS-FACTORIAL HepG2 Assay for human Peroxisome Proliferator-activated Receptor delta (PPARd) (AID 2283002)
Method in brief: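 Fluorescence from capillary electrophoresis of labelled RT-PCR reporter fragments gives the signal; DMSO sets baseline. Cells: HepG2 transiently carrying GAL4-UAS reporter units plus chimeric nuclear receptor-Gal4 proteins, exposed to chemicals for 24 h.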

[2] = read-out: Intercellular Adhesion Molecule 1 (ICAM1), ICAM1 (gene 3383); experiment: BSK_3C_ICAM1: BioMAP Diversity Plus: 3C Assay for Intercellular Adhesion Molecule 1 (ICAM1) Biomarker Activity (AID 2283003; active = hit-call score of the fitted dose curve at least 0.9, where 1 is the maximum; inactive = score below 0.9); conditions: primary human endothelial cells (HUVEC); actives raise or lower the signal
Method in brief: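 Human vascular endothelial primary cells, 3C conditions, 24 h treatment. ICAM-1 by ELISA.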

[3] = target: Peroxisome proliferator-activated receptor gamma (Homo sapiens) (UniProt P37231); experiment: ATG_PPARg_TRANS: Attagene TRANS-FACTORIAL HepG2 Assay for human Peroxisome Proliferator-activated Receptor-gamma (PPARg) (AID 2283007)
Method in brief: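 Twenty-four hours after chemical dosing of transiently transfected HepG2 cells, isolated RNA was converted to cDNA, reporter sequences amplified and 6-FAM-labelled, then HpaI-digested and analysed by capillary electrophoresis. Signal increase against DMSO was fitted.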

[4] = target: Nuclear receptor subfamily 1 group I member 2 (Homo sapiens) (UniProt O75469); experiment: ATG_PXR_TRANS: Attagene TRANS-FACTORIAL HepG2 Assay for human Pregnane X Receptor (PXR) (AID 2283008)
Method in brief: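 HepG2 cells transiently transfected with multiple reporter units, here a PXR-GAL4 chimera driving a GAL4-UAS reporter; 24 h compound exposure. Reporter mRNA measured by RT-PCR, FAM labelling and capillary electrophoresis; gain of signal fitted against DMSO baseline.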

[5] = target: human RAR-related Orphan Receptor beta (RORb), RORB (gene 6096) (UniProt Q92753); experiment: ATG_RORb_TRANS: Attagene TRANS-FACTORIAL HepG2 Assay for human RAR-related Orphan Receptor beta (RORb) (AID 2283010)
Method in brief: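 In this TRANS-format test, human HepG2 cells express chimeric NR-Gal4 fusion proteins driving GAL4-UAS reporters. After 24 h dosing, reporter transcripts are measured by fluorescent RT-PCR/capillary electrophoresis, with DMSO as negative control.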

[6] = target: human RAR-related Orphan Receptor gamma (RORg), RORC (gene 6097) (UniProt P51449); experiment: ATG_RORg_TRANS: Attagene TRANS-FACTORIAL HepG2 Assay for human RAR-related Orphan Receptor gamma (RORg) (AID 2283011)
Method in brief: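 Transient MRTU transfection of HepG2 (TRANS format, exogenous NR-Gal4 chimera). 24 h dosing. Total RNA → oligo(dT) RT → PCR → 6-FAM labelling → HpaI cut → CE. Gain vs DMSO.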

[7] = target: Retinoic acid receptor RXR-alpha (Homo sapiens) (UniProt P19793); experiment: ATG_RXRa_TRANS: Attagene TRANS-FACTORIAL HepG2 Assay for human Retinoid X Receptor alpha (RXRa) (AID 2283012)
Method in brief: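 Cells (HepG2) carried transiently transfected GAL4-responsive reporter units. Following a 24 h chemical incubation, reporter mRNA induction was read via RT-PCR fragment analysis; DMSO served as negative control and baseline.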

[8] = target: human Retinoid X Receptor beta (RXRb), RXRB (gene 6257) (UniProt P28702); experiment: ATG_RXRb_TRANS: Attagene TRANS-FACTORIAL HepG2 Assay for human Retinoid X Receptor beta (RXRb) (AID 2283013)
Method in brief: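 Multiplexed TRANS reporter assay in HepG2; 24 h dosing; reporter mRNA by RT-PCR/CE fluorescence; gain-of-signal relative to DMSO.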

[9] = target: human Thyroid Receptor alpha (THRa1), THRA (gene 7067) (UniProt P10827); experiment: ATG_THRa1_TRANS: Attagene TRANS-FACTORIAL HepG2 Assay for human Thyroid Receptor alpha (THRa1) (AID 2283014)
Method in brief: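 Transient HepG2 transfection, NR-Gal4 chimera driving GAL4-UAS reporters; 24 h compound exposure; total RNA, oligo(dT) RT, PCR, fluorescent primer extension, capillary electrophoresis. Upward direction vs DMSO control.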

[10] = read-out: E-selectin (Homo sapiens) (UniProt P16581); experiment: BSK_3C_Eselectin: BioMAP Diversity Plus: 3C Assay for Eselectin Biomarker Activity (AID 2283015; active = hit-call score of the fitted dose curve at least 0.9, where 1 is the maximum; inactive = score below 0.9); conditions: primary human endothelial cells (HUVEC); actives raise or lower the signal
Method in brief: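 HUVEC, 3C stimulation; compound exposure 24 h; E-selectin by ELISA; gain- or loss-of-signal fitted bidirectionally vs DMSO baseline.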

[11] = read-out: Interleukin-1 alpha (IL1a), IL1A (gene 3552); experiment: BSK_BE3C_IL1a: BioMAP Diversity Plus: BE3C Assay for Interleukin-1 alpha (IL1a) Biomarker Activity (AID 2283016; active = hit-call score of the fitted dose curve at least 0.9, where 1 is the maximum; inactive = score below 0.9); conditions: primary human bronchial epithelial cells; actives raise or lower the signal
Method in brief: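 Cultures of primary human bronchial epithelial cells receive test chemical. After 24 h, IL-1a is quantified by ELISA, while parallel wells are fixed in TCA and SRB-stained for total protein. Changes in either direction are fitted relative to DMSO.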

[12] = read-out: Monocyte Chemoattractant Protein-1 (MCP1), CCL2 (gene 6347); experiment: BSK_3C_MCP1: BioMAP Diversity Plus: 3C Assay for Monocyte Chemoattractant Protein-1 (MCP1) Biomarker Activity (AID 2283017; active = hit-call score of the fitted dose curve at least 0.9, where 1 is the maximum; inactive = score below 0.9); conditions: primary human endothelial cells (HUVEC); actives raise or lower the signal
Method in brief: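 HUVEC, 3C system; 24 h chemical exposure; MCP-1 by ELISA; bidirectional curve fit vs DMSO baseline.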

[13] = read-out: Monocyte Chemoattractant Protein-1 (MCP1), CCL2 (gene 6347); experiment: BSK_4H_MCP1: BioMAP Diversity Plus: 4H Assay for Monocyte Chemoattractant Protein-1 (MCP1) Biomarker Activity (AID 2283018; active = hit-call score of the fitted dose curve at least 0.9, where 1 is the maximum; inactive = score below 0.9); conditions: primary human endothelial cells (HUVEC); actives raise or lower the signal
Method in brief: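 Readout: MCP-1 ELISA on compound-treated HUVEC, sampled 24 h post-dosing. Baseline and negative control DMSO; bidirectional fit. Overt toxicity checked alongside by sulforhodamine B protein staining at time of biomarker measurement.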

[14] = read-out: Interleukin-8 (IL8), CXCL8 (gene 3576); experiment: BSK_3C_IL8: BioMAP Diversity Plus: 3C Assay for Interleukin-8 (IL8) Biomarker Activity (AID 2283020; active = hit-call score of the fitted dose curve at least 0.9, where 1 is the maximum; inactive = score below 0.9); conditions: primary human endothelial cells (HUVEC); actives raise or lower the signal
Method in brief: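 Human vascular endothelial cells (umbilical vein) in the 3C system; IL-8 level detected by ELISA at 24 h post-dose, with DMSO as baseline.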

[15] = read-out: Monokine induced gamma interferon (MIG), CXCL9 (gene 4283); experiment: BSK_3C_MIG: BioMAP Diversity Plus: 3C Assay for Monokine induced gamma interferon (MIG) Biomarker Activity (AID 2283021; active = hit-call score of the fitted dose curve at least 0.9, where 1 is the maximum; inactive = score below 0.9); conditions: primary human endothelial cells (HUVEC); actives raise or lower the signal
Method in brief: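 After 24 h of treatment, human umbilical vein endothelial cultures (3C system) had their MIG biomarker level determined by ELISA, with DMSO serving as negative control.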

[16] = target: human Vitamin D Receptor (VDR), VDR (gene 7421) (UniProt P11473); experiment: ATG_VDR_TRANS: Attagene TRANS-FACTORIAL HepG2 Assay for human Vitamin D Receptor (VDR) (AID 2283022)
Method in brief: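 RT-PCR/capillary electrophoresis read-out of reporter mRNA induction in transiently transfected HepG2; 24 h dosing; chimeric NR-Gal4 (TRANS format); gain-of-signal fit against DMSO baseline.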

[17] = target: Retinoic acid receptor alpha (Homo sapiens) (UniProt P10276); experiment: ATG_RARa_TRANS: Attagene TRANS-FACTORIAL HepG2 Assay for human Retinoic Acid Receptor alpha (RARa) (AID 2283005)
Method in brief: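 HepG2 transiently transfected with multiplex GAL4-UAS reporter units including a human RARa–GAL4 chimera; 24 h compound exposure. Reporter mRNA quantified by RT-PCR, 6-FAM labeling and capillary electrophoresis; gain of signal versus DMSO.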

[18] = BSK_3C_Proliferation: Cell Proliferation Assessment in the BioMAP Diversity Plus: 3C Assay (AID 2283006; active = hit-call score of the fitted dose curve at least 0.9, where 1 is the maximum; inactive = score below 0.9;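 as to AC50: potency may reflect either rise or fall in cell number versus DMSO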); conditions: primary human endothelial cells (HUVEC)
Method in brief: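 Proliferation of human vascular endothelial primary cells after 48 h dosing, quantified as SRB-stained protein at 560 nm relative to DMSO.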

[19] = target: human Retinoic Acid Receptor gamma (RARg), RARG (gene 5916) (UniProt P13631); experiment: ATG_RARg_TRANS: Attagene TRANS-FACTORIAL HepG2 Assay for human Retinoic Acid Receptor gamma (RARg) (AID 2283009)
Method in brief: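 HepG2, RARg-GAL4 TRANS system, 24 h exposure; reporter mRNA by RT-PCR + CE fluorescence; increase over DMSO.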

Measured: AC50

Chain of human Retinoid X Receptor beta (RXRb), RXRB (gene 6257) (P28702 whole entry, looked up): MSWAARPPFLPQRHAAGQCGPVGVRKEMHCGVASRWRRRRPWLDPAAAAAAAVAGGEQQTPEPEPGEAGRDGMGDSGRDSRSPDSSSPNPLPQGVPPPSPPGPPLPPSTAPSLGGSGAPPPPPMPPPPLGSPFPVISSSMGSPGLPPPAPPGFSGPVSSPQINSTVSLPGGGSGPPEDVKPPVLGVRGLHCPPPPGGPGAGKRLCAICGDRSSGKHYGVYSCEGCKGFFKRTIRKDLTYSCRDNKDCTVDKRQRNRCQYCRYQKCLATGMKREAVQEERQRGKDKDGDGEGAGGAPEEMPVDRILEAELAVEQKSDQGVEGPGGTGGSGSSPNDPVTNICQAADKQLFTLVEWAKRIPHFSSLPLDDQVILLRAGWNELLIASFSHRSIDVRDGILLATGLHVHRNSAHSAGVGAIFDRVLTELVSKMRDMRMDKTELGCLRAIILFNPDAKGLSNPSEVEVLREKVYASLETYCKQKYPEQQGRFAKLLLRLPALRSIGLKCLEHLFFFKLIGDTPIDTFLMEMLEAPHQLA
Chain of human RAR-related Orphan Receptor gamma (RORg), RORC (gene 6097) (P51449 whole entry, looked up, the tested form may be a part): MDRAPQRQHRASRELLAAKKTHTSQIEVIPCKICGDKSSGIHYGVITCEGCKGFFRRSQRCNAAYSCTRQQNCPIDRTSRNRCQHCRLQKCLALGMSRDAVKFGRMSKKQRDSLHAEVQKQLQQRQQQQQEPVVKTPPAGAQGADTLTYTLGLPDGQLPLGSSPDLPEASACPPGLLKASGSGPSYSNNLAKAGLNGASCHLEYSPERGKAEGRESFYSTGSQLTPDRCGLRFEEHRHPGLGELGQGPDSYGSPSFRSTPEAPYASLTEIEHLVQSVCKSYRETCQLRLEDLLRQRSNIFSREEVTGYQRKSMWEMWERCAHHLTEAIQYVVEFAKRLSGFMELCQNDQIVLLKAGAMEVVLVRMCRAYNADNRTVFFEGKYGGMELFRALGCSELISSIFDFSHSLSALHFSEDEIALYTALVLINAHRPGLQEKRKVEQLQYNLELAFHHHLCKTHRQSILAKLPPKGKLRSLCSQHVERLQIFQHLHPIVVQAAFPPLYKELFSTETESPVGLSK
Chain of Nuclear receptor subfamily 1 group I member 2 (Homo sapiens) (O75469 whole entry, looked up, the tested form may be a part): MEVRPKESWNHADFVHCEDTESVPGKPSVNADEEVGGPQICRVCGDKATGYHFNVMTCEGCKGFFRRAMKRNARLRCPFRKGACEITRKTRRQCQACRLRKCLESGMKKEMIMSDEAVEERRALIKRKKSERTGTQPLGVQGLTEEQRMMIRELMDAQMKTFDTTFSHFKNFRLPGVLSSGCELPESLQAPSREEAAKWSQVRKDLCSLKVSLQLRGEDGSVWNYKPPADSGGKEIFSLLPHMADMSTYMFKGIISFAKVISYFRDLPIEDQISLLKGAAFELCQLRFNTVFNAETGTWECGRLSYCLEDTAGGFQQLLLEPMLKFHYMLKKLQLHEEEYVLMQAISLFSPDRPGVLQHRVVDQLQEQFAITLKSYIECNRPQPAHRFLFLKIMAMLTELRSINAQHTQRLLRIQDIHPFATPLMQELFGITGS
Chain of E-selectin (Homo sapiens) (P16581 whole entry, looked up): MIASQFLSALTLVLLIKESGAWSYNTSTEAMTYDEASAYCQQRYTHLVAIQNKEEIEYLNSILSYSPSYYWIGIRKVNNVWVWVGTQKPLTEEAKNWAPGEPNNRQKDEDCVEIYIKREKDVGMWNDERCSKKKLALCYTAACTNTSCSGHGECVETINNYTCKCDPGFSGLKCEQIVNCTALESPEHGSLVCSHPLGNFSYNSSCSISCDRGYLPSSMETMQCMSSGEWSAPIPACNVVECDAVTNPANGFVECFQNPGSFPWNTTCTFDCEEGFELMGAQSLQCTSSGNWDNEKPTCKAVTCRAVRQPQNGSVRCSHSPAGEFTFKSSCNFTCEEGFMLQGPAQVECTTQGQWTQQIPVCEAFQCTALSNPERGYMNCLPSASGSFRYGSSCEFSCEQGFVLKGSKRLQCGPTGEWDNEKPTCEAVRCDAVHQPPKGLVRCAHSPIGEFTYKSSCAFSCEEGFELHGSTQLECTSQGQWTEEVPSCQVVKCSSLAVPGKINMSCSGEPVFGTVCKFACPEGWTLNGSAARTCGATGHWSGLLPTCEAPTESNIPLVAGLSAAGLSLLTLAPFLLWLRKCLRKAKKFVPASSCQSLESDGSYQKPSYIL
Chain of human Peroxisome Proliferator-activated Receptor delta (PPARd), PPARD (gene 5467) (Q03181 whole entry, looked up, the tested form may be a part): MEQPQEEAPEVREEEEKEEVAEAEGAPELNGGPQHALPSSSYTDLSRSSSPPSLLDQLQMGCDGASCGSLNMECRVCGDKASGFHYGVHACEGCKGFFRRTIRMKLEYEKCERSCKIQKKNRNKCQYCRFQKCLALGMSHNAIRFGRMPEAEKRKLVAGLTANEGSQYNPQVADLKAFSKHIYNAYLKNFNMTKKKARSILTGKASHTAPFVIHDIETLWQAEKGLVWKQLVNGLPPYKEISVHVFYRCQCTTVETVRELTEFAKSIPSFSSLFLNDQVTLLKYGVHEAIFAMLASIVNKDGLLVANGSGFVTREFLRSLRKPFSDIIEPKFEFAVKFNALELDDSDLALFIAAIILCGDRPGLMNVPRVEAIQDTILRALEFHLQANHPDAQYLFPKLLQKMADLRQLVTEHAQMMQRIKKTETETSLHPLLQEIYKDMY
Chain of Peroxisome proliferator-activated receptor gamma (Homo sapiens) (P37231 whole entry, looked up): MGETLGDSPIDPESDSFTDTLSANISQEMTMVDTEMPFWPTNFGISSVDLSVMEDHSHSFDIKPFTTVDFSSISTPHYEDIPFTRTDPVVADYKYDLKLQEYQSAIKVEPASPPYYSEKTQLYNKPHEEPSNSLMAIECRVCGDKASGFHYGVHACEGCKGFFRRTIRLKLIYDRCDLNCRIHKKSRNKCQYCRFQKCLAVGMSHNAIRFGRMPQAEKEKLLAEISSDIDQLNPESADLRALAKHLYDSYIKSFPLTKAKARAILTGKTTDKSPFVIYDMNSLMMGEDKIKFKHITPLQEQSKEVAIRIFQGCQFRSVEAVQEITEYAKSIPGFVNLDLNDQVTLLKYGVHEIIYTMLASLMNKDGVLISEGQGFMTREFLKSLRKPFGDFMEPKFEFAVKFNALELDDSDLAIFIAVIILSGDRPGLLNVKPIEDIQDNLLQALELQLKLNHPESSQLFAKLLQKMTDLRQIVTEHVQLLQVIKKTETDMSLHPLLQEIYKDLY
Chain of human Thyroid Receptor alpha (THRa1), THRA (gene 7067) (P10827 whole entry, looked up, the tested form may be a part): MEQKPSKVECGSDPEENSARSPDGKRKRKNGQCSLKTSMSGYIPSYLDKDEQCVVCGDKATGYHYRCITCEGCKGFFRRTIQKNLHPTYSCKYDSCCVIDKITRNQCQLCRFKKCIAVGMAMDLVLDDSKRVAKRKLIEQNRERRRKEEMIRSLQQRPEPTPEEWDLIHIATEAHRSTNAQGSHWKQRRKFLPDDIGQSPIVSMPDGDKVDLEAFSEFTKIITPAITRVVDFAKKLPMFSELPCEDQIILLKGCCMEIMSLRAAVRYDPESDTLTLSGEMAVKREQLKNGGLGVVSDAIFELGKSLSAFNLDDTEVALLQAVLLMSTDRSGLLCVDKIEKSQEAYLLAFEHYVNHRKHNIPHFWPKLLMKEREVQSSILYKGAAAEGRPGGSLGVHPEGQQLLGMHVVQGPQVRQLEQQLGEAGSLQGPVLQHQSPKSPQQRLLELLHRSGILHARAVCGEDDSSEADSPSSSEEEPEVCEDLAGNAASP
Chain of Retinoic acid receptor RXR-alpha (Homo sapiens) (P19793 whole entry, looked up, the tested form may be a part): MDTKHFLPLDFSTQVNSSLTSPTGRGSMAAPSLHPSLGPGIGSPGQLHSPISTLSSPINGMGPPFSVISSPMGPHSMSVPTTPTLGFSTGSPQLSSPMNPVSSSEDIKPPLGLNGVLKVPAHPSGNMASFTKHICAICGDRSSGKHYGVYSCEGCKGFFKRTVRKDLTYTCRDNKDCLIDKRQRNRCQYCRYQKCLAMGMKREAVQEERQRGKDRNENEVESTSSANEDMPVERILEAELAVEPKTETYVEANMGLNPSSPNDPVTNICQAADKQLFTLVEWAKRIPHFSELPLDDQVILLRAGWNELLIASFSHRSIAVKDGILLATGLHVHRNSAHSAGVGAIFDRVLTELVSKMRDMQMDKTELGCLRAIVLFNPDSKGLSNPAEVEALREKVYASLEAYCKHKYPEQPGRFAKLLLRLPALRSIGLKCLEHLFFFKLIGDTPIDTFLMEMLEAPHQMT
Chain of human Vitamin D Receptor (VDR), VDR (gene 7421) (P11473 whole entry, looked up, the tested form may be a part): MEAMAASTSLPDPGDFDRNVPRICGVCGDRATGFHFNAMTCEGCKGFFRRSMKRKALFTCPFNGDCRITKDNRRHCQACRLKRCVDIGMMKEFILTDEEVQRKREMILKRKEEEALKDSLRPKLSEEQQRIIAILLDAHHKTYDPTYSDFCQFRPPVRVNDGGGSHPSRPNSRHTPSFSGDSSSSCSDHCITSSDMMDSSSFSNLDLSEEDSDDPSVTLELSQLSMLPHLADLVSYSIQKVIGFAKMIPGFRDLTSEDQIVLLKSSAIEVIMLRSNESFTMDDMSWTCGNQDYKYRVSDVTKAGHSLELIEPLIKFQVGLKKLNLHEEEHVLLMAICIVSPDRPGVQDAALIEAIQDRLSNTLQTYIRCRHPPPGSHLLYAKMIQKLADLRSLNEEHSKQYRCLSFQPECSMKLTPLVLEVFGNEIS
Chain of human RAR-related Orphan Receptor beta (RORb), RORB (gene 6096) (Q92753 whole entry, looked up, the tested form may be a part): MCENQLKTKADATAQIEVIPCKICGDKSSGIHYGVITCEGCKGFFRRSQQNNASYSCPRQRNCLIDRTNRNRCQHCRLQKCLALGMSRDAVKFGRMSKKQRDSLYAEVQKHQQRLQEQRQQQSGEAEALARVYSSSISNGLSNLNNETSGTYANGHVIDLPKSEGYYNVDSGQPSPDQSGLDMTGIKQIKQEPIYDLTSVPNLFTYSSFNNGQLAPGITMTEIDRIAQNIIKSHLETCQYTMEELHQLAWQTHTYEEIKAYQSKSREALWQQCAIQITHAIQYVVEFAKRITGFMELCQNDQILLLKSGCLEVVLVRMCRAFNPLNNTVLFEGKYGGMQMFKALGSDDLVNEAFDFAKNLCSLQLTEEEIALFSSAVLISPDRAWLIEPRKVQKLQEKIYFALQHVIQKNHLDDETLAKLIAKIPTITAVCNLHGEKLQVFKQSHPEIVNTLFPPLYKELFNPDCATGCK

C[C@@H]1C[C@H]2[C@@H]3CCC4=CC(=O)C=C[C@]4(C)[C@@]3(F)[C@@H](O)C[C@]2(C)[C@@]1(O)C(=O)COP(=O)(O)O
inactive: [1] | [2] | [3] | [4] | [5] | [6] | [7] | [8] | [9] | [10] | [11] | [12] | [13] | [14] | [15] | [16]

CCc1nn(C2CCCCC2)c2cc(C3(C#N)CCC(C(=O)O)CC3)ccc12 (centres undefined)
inactive: [1] | [2] | [17] | [4] | [7] | [8] | [11] | [13] | [15] | [16]
active: [10] 9.4 µM | [12] 10.6 µM | [14] 7 µM

O=[N+]([O-])c1ccc(O)cc1
inactive: [1] | [2] | [3] | [10] | [11] | [12] | [13] | [14] | [15]

CCCCCCCCOC(=O)CCCCCCCCC(=O)OCCCCCCCC
inactive: [1] | [2] | [18] | [6] | [7] | [8] | [9] | [10] | [11] | [12] | [13] | [14] | [15]

NC(=O)N1C(=O)C(C(=O)c2cc(Cl)cs2)c2cc(F)c(Cl)cc21 (centres undefined)
inactive: [1] | [2] | [17] | [19] | [5] | [6] | [7] | [9] | [10] | [14] | [15] | [16]
active: [4] 11 µM | [11] 7.87 µM | [12] 5.16 µM

O=c1c(-c2ccc(O)cc2)coc2cc(O)ccc12
inactive: [1] | [2] | [4] | [5] | [6] | [7] | [8] | [9] | [10] | [11] | [12] | [14] | [15]
active: [18] 20 µM | [13] 13.8 µM

O=C(OCCOCCOC(=O)c1ccccc1)c1ccccc1
inactive: [1] | [2] | [19] | [5] | [6] | [9] | [10] | [11] | [12] | [14] | [15]
